Screens deposited in PubChem BioAssay by Broad Institute.
IDE exosite FP = exo-site inhibitors of human insulin-degrading enzyme. purified IDE, FL-6b probe fluorescence polarization; hits give low values. P14735. z-score at 20 µM. AID 1259349. 17,000 compounds, 6.3% hits;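 active means z-score of -3 or lower, meaning strong loss of probe binding signal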;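 further: His-tagged human IDE residues 42-1019 made in E. coli with 30 nM FL-6b probe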
Target sequence (P14735 42-1019 limits assumed): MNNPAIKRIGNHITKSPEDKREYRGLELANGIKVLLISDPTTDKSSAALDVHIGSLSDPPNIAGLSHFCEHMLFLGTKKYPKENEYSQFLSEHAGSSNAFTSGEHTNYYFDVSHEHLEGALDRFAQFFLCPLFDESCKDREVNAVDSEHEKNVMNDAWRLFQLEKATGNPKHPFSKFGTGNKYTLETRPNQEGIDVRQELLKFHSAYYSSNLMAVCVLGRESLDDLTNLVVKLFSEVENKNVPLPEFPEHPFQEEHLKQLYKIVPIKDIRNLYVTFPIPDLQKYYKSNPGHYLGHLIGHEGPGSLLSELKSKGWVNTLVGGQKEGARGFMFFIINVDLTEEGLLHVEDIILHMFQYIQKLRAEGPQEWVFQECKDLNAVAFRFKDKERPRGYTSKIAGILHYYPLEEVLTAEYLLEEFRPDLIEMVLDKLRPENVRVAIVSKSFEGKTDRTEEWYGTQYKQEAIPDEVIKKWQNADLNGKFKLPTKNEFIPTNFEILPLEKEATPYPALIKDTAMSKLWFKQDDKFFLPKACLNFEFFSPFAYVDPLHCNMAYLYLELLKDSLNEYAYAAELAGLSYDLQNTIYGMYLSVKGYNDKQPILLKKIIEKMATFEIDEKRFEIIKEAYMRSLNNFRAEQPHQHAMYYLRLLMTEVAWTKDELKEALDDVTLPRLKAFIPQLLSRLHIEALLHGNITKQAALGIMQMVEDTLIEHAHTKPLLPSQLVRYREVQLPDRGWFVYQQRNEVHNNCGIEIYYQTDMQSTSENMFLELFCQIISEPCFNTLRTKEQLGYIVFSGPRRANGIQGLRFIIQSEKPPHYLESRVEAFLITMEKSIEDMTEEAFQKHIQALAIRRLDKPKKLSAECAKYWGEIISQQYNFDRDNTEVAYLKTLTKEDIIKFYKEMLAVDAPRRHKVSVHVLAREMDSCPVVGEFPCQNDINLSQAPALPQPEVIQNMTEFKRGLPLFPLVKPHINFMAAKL
An asterisk follows results filed as active; ! = a repeat was not active. The full list was thinned out, with hits kept by preference.

SMILES	IDE exosite FP
CCCC#Cc1ccc([C@H]2[C@H](CO)N3C(=O)CN(C(=O)NCCC)C[C@@H]23)cc1	-0.633
O=C(Cc1ccncc1)N1CC(=O)N2[C@H](C1)[C@H](c1ccc(C3=CCCC3)cc1)[C@@H]2CO	2.66
CC(C)NC(=O)N1CC(=O)N2[C@H](C1)[C@H](c1ccc(/C=C/c3ccccc3)cc1)[C@@H]2CO	-3.84*
O=C(CN1CCOCC1)N1CCCCN2[C@@H](CO)[C@H](c3ccc(Br)cc3)[C@@H]2C1	-0.963
O=C(N[C@@H]1CC[C@H](CCNS(=O)(=O)c2ccc(F)cc2)O[C@@H]1CO)C1CCC1	3.5
COc1ccc(C#Cc2ccc([C@@H]3[C@H]4CN(C(=O)Nc5ccccc5F)CCCCN4[C@H]3CO)cc2)cc1	0.863
O=C(Nc1ccccc1)N1CCCCN2[C@H](CO)[C@H](c3ccc(C#Cc4ccccn4)cc3)[C@H]2C1	-2.42
CCCN(C[C@@H]1N[C@@H](CO)[C@H]1c1ccc(-c2cccnc2)cc1)C(C)=O	1.05
COc1ccc(-c2ccccc2[C@H]2[C@@H](C#N)N(C(=O)C3CCCCC3)[C@H]2CO)cc1	3.47
O=C(c1ccncc1)N1CCCCN2[C@H](C1)[C@H](c1ccc(C#Cc3ccccn3)cc1)[C@@H]2CO	-2.18
COc1ccccc1NC(=O)N1CC(=O)N2[C@H](CO)[C@@H](c3ccc(C#Cc4ccc(F)cc4)cc3)[C@@H]2C1	1.49
O=C(C1CCC1)N1CC(=O)N2[C@H](CO)[C@H](c3ccc(-c4ccccc4F)cc3)[C@@H]2C1	-3.17*
CCS(=O)(=O)N1CC(=O)N2[C@H](CO)[C@@H](c3ccc(-c4ccccc4F)cc3)[C@@H]2C1	-11*
O=C(NC1CCCC1)N1CC(=O)N2[C@H](C1)[C@@H](c1ccc(-c3ccc(F)cc3)cc1)[C@@H]2CO	1.21
CCC(=O)N1[C@H](CNC(=O)COC)[C@@H](c2ccc(-c3ccccc3)cc2)[C@@H]1CO	-3.46*
Cc1ccccc1-c1ccc([C@H]2[C@@H](CO)N3CCCCN(C(=O)Nc4ccccc4)C[C@H]23)cc1	-8.78*
COc1ccc(C[C@H]2CCn3cc(nn3)COCCCNC2=O)cc1	0.763
O=C(C[C@@H]1CC[C@H]2[C@@H](COC[C@@H](O)CN2Cc2nccs2)O1)NCc1ccccc1Cl	-0.57
COCC(=O)N1CCCCN2[C@H](CO)[C@@H](c3ccc(C#Cc4ccccc4)cc3)[C@H]2C1	-7.15*
O=C(NC[C@@H]1[C@H](c2ccccc2)[C@@H](CO)N1C(=O)Cc1cccnc1)C1CCC1	1.99
O=C(c1cccc(F)c1)N1CCCCN2[C@H](CO)[C@H](c3ccc(/C=C/c4ccccc4)cc3)[C@H]2C1	1.33
C[C@H]1CCCCO[C@@H](CN(C)C(=O)CCCN(C)C)[C@@H](C)CN([C@@H](C)CO)C(=O)c2cc(NS(=O)(=O)c3ccc(Cl)cc3)ccc2O1	0.0315
COCC(=O)N1[C@H](CO)[C@H](c2ccccc2-c2ccccc2)[C@@H]1C#N	2.67
O=C(c1ccncc1)N1CC(=O)N2[C@H](CO)[C@H](c3ccc(-c4ccccc4F)cc3)[C@H]2C1	-4.8*
OC[C@@H]1[C@H](c2ccc(-c3ccc(F)cc3)cc2)[C@@H]2CN(Cc3cccnc3)CCCCN12	1.44
SMILES	IDE exosite FP
COc1ccc(-c2ccc([C@@H]3[C@@H](C#N)N(C(=O)C4CC4)[C@H]3CO)cc2)cc1	1.75
COc1cccc(NC(=O)N2CC(=O)N3[C@H](C2)[C@H](c2ccc(C4=CCCC4)cc2)[C@@H]3CO)c1	3.46
Cc1ccc(-c2ccc([C@@H]3[C@@H](CO)N4C(=O)CN(C(=O)Nc5ccc(F)cc5)C[C@H]34)cc2)cc1	1.36
O=C1CN(Cc2ccccc2)C[C@H]2[C@H](c3ccc(Br)cc3)[C@@H](CO)N12	-2.94
COc1ccc(NC(=O)N2[C@@H]3CNC[C@H]2C3c2ccc(-c3ccccc3C)cc2)cc1 (stereo partly specified)	-4.56*
O=S(=O)(c1cccs1)N1CCCCN2[C@@H](CO)[C@@H](c3ccc(-c4ccccc4)cc3)[C@@H]2C1	2.21
COc1cc(CN2[C@@H]3CNC[C@H]2C3c2ccc(/C=C/c3ccccc3)cc2)cc(OC)c1 (stereo partly specified)	-5.51*!
O=C(NC[C@@H]1[C@H](c2ccccc2)[C@@H](CO)N1C(=O)Cc1ccncc1)C1CCC1	-0.97
CO[C@H]1CN(C)C(=O)c2cc(NC(=O)Cc3ccccc3)ccc2OC[C@H](C)N(C(=O)c2ccccc2F)C[C@H]1C	1.49
COc1ccccc1-c1ccccc1[C@@H]1[C@@H](CO)N(C(=O)C2CCC2)[C@H]1C#N	2.69
COc1cccc(NC(=O)N2CC(=O)N3[C@H](CO)[C@@H](c4ccc(C#CCC5CCCC5)cc4)[C@H]3C2)c1	0.0628
CN(C)CC(=O)N1CCCCN2[C@H](CO)[C@@H](c3ccc(/C=C/c4ccccc4)cc3)[C@@H]2C1	-12*
N#Cc1ccc(-c2ccc([C@@H]3[C@H](CO)N4CCCCN(S(=O)(=O)c5ccccc5)C[C@@H]34)cc2)cc1	2.52
N#Cc1ccc(-c2ccc([C@@H]3[C@H](CO)N4C(=O)CNC[C@@H]34)cc2)cc1	-1.39
CCCN1[C@H](CO)[C@H](c2ccc(C#Cc3ccccc3)cc2)[C@@H]1CNC1CCCC1	-0.902
OC[C@@H]1[C@@H](c2ccc(C#Cc3ccccc3F)cc2)[C@H]2CN(CC3CCOCC3)CCCCN12	2.23
CCCNC(=O)N1CC(=O)N2[C@H](CO)[C@@H](c3ccc(C#Cc4cccc(F)c4)cc3)[C@@H]2C1	-6.36*
COCC(=O)N1CCC2(CC1)CN(Cc1ccccc1Cl)[C@H](CO)c1[nH]c3cc(OC)ccc3c12	-1.79
CCC(=O)N1[C@@H](CO)[C@@H](c2ccccc2)C12CN(C(=O)c1ccncc1)C2	1.08
CN(C)C(=O)c1ccc(-c2ccc([C@@H]3[C@@H](CO)N4C(=O)CN(C(=O)C5CCCC5)C[C@@H]34)cc2)cc1	0.639
COc1cccc(-c2ccc([C@H]3[C@@H](CO)N4CCCCN(S(=O)(=O)c5cn(C)cn5)C[C@H]34)cc2)c1	-3.95*
O=C(Nc1ccccc1)N1CC(=O)N2[C@H](CO)[C@H](c3ccc(-c4ccc(F)cc4)cc3)[C@@H]2C1	2.47
Cc1noc(C)c1NC(=O)N(C)C[C@@H]1Oc2ccc(NC(=O)CCCN(C)C)cc2C(=O)N([C@H](C)CO)C[C@H]1C	-1.12
COCC(=O)N1[C@H](CO)[C@@H](c2ccc(C3=CCCCC3)cc2)[C@@H]1C#N	0.422
CCS(=O)(=O)N1CC(=O)N2[C@H](CO)[C@@H](c3ccc(C#Cc4ccc(F)cc4)cc3)[C@@H]2C1	1.81
SMILES	IDE exosite FP
CN1CCCCN2[C@H](CO)[C@@H](c3ccc(C#CC4(O)CCCC4)cc3)[C@H]2C1	3.32
C/C=C/c1ccc([C@H]2[C@H]3CN(C(=O)c4cnccn4)CC(=O)N3[C@H]2CO)cc1	3.03
O=C(c1cccc(F)c1)N1CC(=O)N2[C@@H](CO)[C@H](c3ccc(-c4ccccc4)cc3)[C@@H]2C1	2.42
O=S(=O)(c1ccccc1)N1CCCCN2[C@H](CO)[C@@H](c3ccc(-c4ccccc4F)cc3)[C@@H]2C1	-0.813
COc1cccc(CN2CC3(CCN(C)CC3)c3c([nH]c4cc(OC)ccc34)[C@H]2CO)c1	-1.12
O=C(CC1CC1)N1CC(=O)N2[C@H](CO)[C@H](c3ccc(-c4cccnc4)cc3)[C@H]2C1	-0.577
